Legend:
[1] = target: Heat shock-related 70 kDa protein 2 (UniProt P54652); assay: cross-linking mass spectrometry
[2] = target: Heat shock protein 105 kDa (UniProt Q92598); assay: cross-link between two proteins; cross-linking mass spectrometry
[3] = target: Histone H2B type 1-L (UniProt Q99880); assay: cross-linking mass spectrometry
[4] = target: Nucleobindin-1 (UniProt Q02818); assay: cross-linking mass spectrometry
[5] = target: 14-3-3 protein epsilon (UniProt P62258); assay: cross-link between two proteins; cross-linking mass spectrometry
[6] = target: 26S proteasome non-ATPase regulatory subunit 1 (UniProt Q99460); assay: as above
[7] = target: 26S proteasome regulatory subunit 10B (UniProt P62333); assay: as above
[8] = target: 26S proteasome regulatory subunit 7 (UniProt P35998); assay: as above
[9] = target: ATP synthase F(1) complex subunit alpha, mitochondrial (UniProt Q03265); assay: as above
[10] = target: ATP synthase F(1) complex subunit gamma, mitochondrial (UniProt Q91VR2); assay: as above
[11] = target: Creatine kinase U-type, mitochondrial (UniProt P12532); assay: as above
[12] = target: Elongation factor 1-alpha 2 (UniProt Q05639); assay: as above
[13] = target: Heterogeneous nuclear ribonucleoprotein A1-like 2 (UniProt Q32P51); assay: as above
[14] = target: NADH dehydrogenase [ubiquinone] 1 beta subcomplex subunit 5, mitochondrial (UniProt Q9CQH3); assay: as above
[15] = target: Septin-10 (UniProt Q9P0V9); assay: as above
[16] = target: Tubulin beta-2B chain (UniProt Q9BVA1); assay: as above

Substance: Heat shock 70 kDa protein 4, P34932
- listed as a hit [1]: yes
- listed as a hit [2]: yes

Substance: Non-histone chromosomal protein HMG-14, P05114
- listed as a hit [3]: yes

Substance: Nucleobindin-2, P80303
- listed as a hit [4]: yes

Substance: 14-3-3 protein sigma, P31947
- listed as a hit [5]: yes

Substance: Proteasome subunit alpha type-4, P25789
- listed as a hit [6]: yes

Substance: 26S proteasome non-ATPase regulatory subunit 7, P51665
- listed as a hit [7]: yes

Substance: Proteasome subunit alpha type-6, P60900
- listed as a hit [7]: yes

Substance: Proteasome subunit alpha type-7, O14818
- listed as a hit [8]: yes

Substance: ATP synthase F(1) complex subunit epsilon, mitochondrial, P56382
- listed as a hit [9]: yes

Substance: ATP synthase F(1) complex subunit alpha, mitochondrial, Q03265
- listed as a hit [10]: yes

Substance: Creatine kinase B-type, P12277
- listed as a hit [11]: yes

Substance: Elongation factor 1-beta, P24534
- listed as a hit [12]: yes

Substance: Heterogeneous nuclear ribonucleoprotein A0, Q13151
- listed as a hit [13]: yes

Substance: NADH dehydrogenase [ubiquinone] 1 subunit C2, Q9CQ54
- listed as a hit [14]: yes

Substance: Septin-7, Q16181
- listed as a hit [15]: yes

Substance: Tubulin-specific chaperone A, O75347
- listed as a hit [16]: yes

From PMC12215968
